# Only a selection was taken, and hits are over-represented in it overall.
# TDP1 cell noCPT = qHTS for Inhibitors of human tyrosyl-DNA phosphodiesterase 1 (TDP1): qHTS in cells in absence of CPT; DT40 Tdp1-/- hTDP1 cells, no CPT, ATP luminescence, 48 h; AID 686978, 2013; 420,000 tested, 15% active; Potency, µM (highest dose often 46.2 µM), for inactives: at the highest dose activity change, negative = growth inhibition, usual class: inhibitors; note: potency is the fitted concentration of half-maximal effect; nearly all actives have a fitted effect of over 55% in size
#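 Chicken DT40 Tdp1-/- cells stably complemented with human TDP1 were seeded at 400 cells/well with DMSO in place of 20 nM camptothecin. After compound pinning, cells grew at least 48 hr at 37 °C; viability read by CellTiter-Glo luminescence.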
# HT1080 IDH1KD tx = HT-1080 IDH1 knockdown cell toxicity (counter line) | HT-1080 IDH1 knockdown viability, ATP luminescence, 48 h | Potency, µM (series often up to 46.1 µM), without a hit: top-dose activity, negative = toxicity, actives largely listed as cytotoxic | 360,000 tested, 2% active;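 note: potency is the fitted concentration of half-maximal effect; 0% = DMSO wells and -100% = cell-free medium wells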
#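 Using the IDH1-knockdown HT-1080 line run in the same batch and compound series as the NT line, viability after 48 h at 37 °C was determined by CellTiter-Glo luminescence and expressed as % activity.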
# IL-1B inflam inh = inflammasome signaling inhibition, IL-1 beta readout; THP-1 LPS/ATP IL-1B secretion, AlphaLISA, 16 h; stronger effect = lower value; activity change, % at 57.5 µM; 360,000 tested, 4.7% active; AID 743279; in the data active = activity change below about -50%; inconclusive = mostly about -30% to -49%
#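 Secreted IL-1B measured by AlphaLISA bead assay after 16 h compound exposure of THP-1 cells; compounds (final up to 57.5 uM) added 1 h before LPS (250 ng/mL) and ATP (1.25 mM) stimulation; lower signal means less secretion.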
# ALOX12 inh = blocks human arachidonate 12S-lipoxygenase; P18054; purified 12hLO, xylenol orange hydroperoxide absorbance; Potency, µM (top dose mostly 108 µM), inactives show at the highest dose activity change, negative = inhibition, hits mostly inhibitors; 580,000 tested, 1.1% active; note: potency is the fitted concentration of half-maximal effect
# Target sequence (P18054 whole entry, looked up): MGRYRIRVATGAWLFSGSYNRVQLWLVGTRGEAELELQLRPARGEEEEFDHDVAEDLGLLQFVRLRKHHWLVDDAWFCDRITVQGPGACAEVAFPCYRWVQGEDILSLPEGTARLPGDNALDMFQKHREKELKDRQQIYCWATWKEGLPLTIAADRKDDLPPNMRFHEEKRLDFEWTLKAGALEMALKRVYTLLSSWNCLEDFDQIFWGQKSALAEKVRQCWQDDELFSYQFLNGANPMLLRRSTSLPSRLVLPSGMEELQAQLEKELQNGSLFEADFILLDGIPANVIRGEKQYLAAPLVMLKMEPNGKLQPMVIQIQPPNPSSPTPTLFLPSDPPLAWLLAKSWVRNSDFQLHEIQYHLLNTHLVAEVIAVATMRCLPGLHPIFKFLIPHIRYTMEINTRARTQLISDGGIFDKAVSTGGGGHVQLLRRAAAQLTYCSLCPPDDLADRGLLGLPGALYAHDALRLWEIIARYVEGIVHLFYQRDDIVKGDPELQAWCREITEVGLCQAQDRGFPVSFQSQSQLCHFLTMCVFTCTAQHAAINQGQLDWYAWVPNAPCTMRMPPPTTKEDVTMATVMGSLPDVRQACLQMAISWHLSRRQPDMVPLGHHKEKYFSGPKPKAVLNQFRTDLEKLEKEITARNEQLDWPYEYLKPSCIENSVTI
#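 Purified human 12hLO at 150 nM in 25 mM Hepes, 0.01% Triton X-100, pH 7.0, preincubated 15 min at room temperature with compound. Reaction started with 40 uM arachidonic acid, 30 min at room temperature. Hydroperoxide measured by Fe-xylenol orange, 573/405 nm absorbance ratio.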
# HT1080-NT tox = kills 2HG-producing HT-1080-NT fibrosarcoma cells. 360,000 tested, 1.6% active. AID 686970. Potency, µM (highest dose often 46.1 µM), without a hit: at the top dose activity, negative = less viability, hits mostly cytotoxic. HT-1080-NT fibrosarcoma viability, CellTiter-Glo ATP luminescence, 48 h;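 note: NT is the 2HG producing partner of a matched IDH1 knockdown line; potency is the fitted concentration of half-maximal effect; 0% = DMSO-treated cells and -100% = media-only wells without cells; nearly all actives have a fitted effect of over 55% in size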
#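 Read-out is CellTiter-Glo luminescence after 10 minutes at room temperature, following 48 hours' compound treatment of HT-1080-NT cells (750 cells/well, RPMI, 5% FBS, 37 degrees C).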
# DT40 TDP1 CPT = growth inhibition of DT40 Tdp1-/-;hTDP1 cells with camptothecin (screen for TDP1 inhibitors) | chicken DT40 Tdp1-/-;hTDP1 cells + 20 nM CPT, ATP luminescence, 48 h | 420,000 tested, 12% active | Potency, µM (top dose mostly 46.2 µM), for inactives: top-dose activity change, negative = growth inhibition, actives largely listed as inhibitors; note: potency is the fitted concentration of half-maximal effect; nearly all actives have a fitted effect of over 55% in size
#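 Chicken DT40 Tdp1-/- cells stably complemented with human TDP1 were seeded at 400 cells/well in medium containing 20 nM camptothecin, exposed to pin-transferred compounds, and grown at 37 °C for at least 48 hr. Viability was read as ATP luminescence.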
# Starred values were filed as active, the others as inactive; u = inconclusive; x = not tested or not shown; ! = not active in a repeat; [ ] = another dose, or the depositor's remark. Unless noted, calls come from the whole dose curve; as a rule, active = well fitted curve in the direction sought with a large enough effect; inconclusive = small, poorly fitted or top-dose-only effect, or another doubt; inactive = no such curve, though single readings can be large; an effect the other way counts as inactive or inconclusive. Unless noted, % is set by controls: 0 for no effect and ±100 for the full control effect.
SMILES,TDP1 cell noCPT,HT1080 IDH1KD tx,IL-1B inflam inh,ALOX12 inh,HT1080-NT tox,DT40 TDP1 CPT
O=C(CCN1CCOCC1)Nc1cc(C(=O)Nc2ccc(Cl)cc2)ccc1N1CC2CC(C1)c1cccc(=O)n1C2 (stereo unspecified),-26%,-10%,-63*,21%,-18%,u
CN1CCc2nc(SCC(=O)Nc3ccc(Cl)cc3)c(C#N)cc2C1,u,-23%,-7,5.6µM*,-19%,u
Cn1c(N2CCN(S(=O)(=O)c3ccc(F)cc3)CC2)nc2ccccc21,u,-20%,0,3%,-17%,u
COc1cc(/C=C(/C#N)C(=O)c2cccc(C)c2)cc(Cl)c1O,x,x,x,82%,x,x
CCN1CCOC(=O)C1CC(=O)Nc1cc(Cl)ccc1C (stereo unspecified),15µM*,x,x,-20%,x,7.3µM*
CCS(=O)(=O)c1nc(S(=O)(=O)c2ccc(Cl)cc2)c(NCc2ccccc2Cl)s1,u,x,x,-16%,x,u
CC1CC1C(=O)NCCC(=O)NC1CC2CCC1(C)C2(C)C (stereo unspecified),x,x,x,-15%,x,x
CC(C)C(NC(=O)c1ccccc1)C(=O)OCC(=O)N1CCCC1 (stereo unspecified),9%,5%,15,-12%,4%,0%
CC1c2ccsc2CCN1S(=O)(=O)c1ccccc1 (stereo unspecified),-16%,-13%,-6,0%,-2%,-18%
CCN(CC)CCN(C(=O)c1ccc2c(c1)CCCC2)c1nc2cc(OC)c(OC)cc2s1,-25%,-13%,-82*,x,-2%,23µM*
COc1cccc(S(=O)(=O)NCc2ccc(C(=O)N3CCN(c4ccccc4)CC3)cc2)c1,16µM*,-10%,-14,0%,-9%,16µM*
CC[C@H]1OC(=O)[C@H](C)C(=O)[C@H](C)[C@@H](O[C@@H]2O[C@H](C)C[C@H](N(C)C)[C@H]2O)[C@](C)(OC)C[C@@H](C)C(=O)[C@H](C)[C@H]2N(CCCCn3cnc(-c4cccnc4)c3)C(=O)O[C@]12C,2.1µM*,x,x,x,x,2.4µM*!
COc1ccc(NC(=O)OCCN2CCN(Cc3ccccc3)CCC2=O)cc1,-16%,-3%,27,18%,13%,-20%
CC1c2ccsc2CCN1C(=O)c1nn(C)c(=O)c2ccccc12 (stereo unspecified),x,x,x,9%,x,x
Cc1cccc(NC(=O)CSCC(=O)Nc2ccc(S(=O)(=O)N3CCCC3)cc2)c1,-27%,-8%,20,-26%,0%,-3%
O=C(Nc1nnc(-c2ccccc2)o1)C1CCCCC1,u,-10%,17,3%,-9%,u
O=C(Nc1ccc(N2CCCC2)cc1)c1cc(Cl)ccc1Cl,23µM*,u,-3,u,u,23µM*
CC(C)C(C)NC(=O)COc1ccc(Sc2ccc(OCC(=O)NC(C)C(C)C)cc2)cc1 (stereo unspecified),8.2µM*,9%,10,1%,0%,12µM*
CSc1cccc(NC(=S)N(Cc2ccccc2)Cc2cccnc2)c1,u,0%,u,13%,-6%,-19%
Cn1ccc(C(=O)N2CCC(c3nnc4n3C(C(=O)N3CCOCC3)CC4)CC2)n1 (stereo unspecified),x,x,x,-2%[6.33 µM],x,x
CCC(C)NC(=O)C1COC2(CCN(C(=O)c3ccc(Cl)cc3)CC2)N1C(=O)c1ccccc1C (stereo unspecified),x,x,x,42%,x,x
COc1ccccc1/C=C/C=C(\C#N)C(=O)NC(C)c1ccccc1 (stereo unspecified),21µM*,u,-94*,-23%,u,-27%
COC(=O)N1CCCCC1c1cc(C(=O)Nc2ccccc2Cl)no1 (stereo unspecified),u,2%,0,4%,u,u
CCN(Cc1cnn(C)c1)C(=O)c1ccc2nc(Cc3ccccc3F)oc2c1,21µM*,3%,14,12%,9%,u
COc1ccc(-c2cc(N3CCC(NC(=O)c4cccc(F)c4)CC3)n[nH]2)cc1,x,x,x,26%,x,x
SMILES,TDP1 cell noCPT,HT1080 IDH1KD tx,IL-1B inflam inh,ALOX12 inh,HT1080-NT tox,DT40 TDP1 CPT
N#Cc1c(NC(=O)c2cc(C3CC3)on2)sc2c1CCC2,12µM*,u,37,u,u,10µM*
O=C(CSc1nc2ccccc2c(=O)[nH]1)Nc1ccc([N+](=O)[O-])cc1,u,9.2µM*,1,-20%,u,u
CCCNC(=O)C(C)NC(=O)Cc1ccc(S(=O)(=O)N2CCCCC2)cc1 (stereo unspecified),x,x,x,20µM*,x,x
CCC(=O)c1ccc(OC(=O)C2CCN(C3=NS(=O)(=O)c4ccccc43)CC2)cc1,0%,-1%,-20,-3%,-3%,1%
CCCCC[C@H](C)N1C[C@H](COCc2ccccc2)Oc2cc(N3CCC[C@@H]3COC)ccc2S1(=O)=O,u,-2%,0,-5%,1%,u
CC(C)(C)OC(=O)NCCC(=O)NC1CCCC1,x,x,x,19%,x,x
COc1ccc(C)cc1NC(=O)C(Cc1ccccc1)NS(=O)(=O)c1cccs1 (stereo unspecified),u,x,x,-12%,x,18µM*
COc1ccc2c(c1)CCC1(C)CC(=O)C=C21 (stereo unspecified),-24%,-5%,-24,4%,-2%,3%
Nc1ncnc2c1ncn2C1O[C@H](CO)[C@@H](O)[C@@H]1O (stereo partly specified),0.21µM*,0%,16,14%,-2%,0.46µM*
COC(=O)c1ccc(NC(=S)NC(=O)c2c(-c3ccccc3)noc2C)cc1,-4%,1%,4,0%,-6%,14%
O=S(=O)(c1ccc(Oc2ccc(Br)cc2)cc1)N1CCOCC1,23µM*,-7%[9.24 µM],-14,0%,-18%,16µM*
Cc1ccccc1CNC(=O)C1CCN(c2nnc(-n3c(C)ccc3C)s2)CC1,u,x,x,-6%,x,16µM*
O=C(CCN1C(=O)/C(=C/c2ccccc2)SC1=S)NCCc1ccc(O)cc1,u,u,-12,x,u,16µM*
CCOc1ccc(NC(=O)C2CCN(c3ccc(C#N)cn3)CC2)cc1S(=O)(=O)N1CCCCC1,x,x,x,-13%,x,x
CC(C)CC(=O)N1CCN(c2ccc(NC(=O)C3(c4ccccc4)CCCC3)cc2)CC1,x,x,x,0%,x,x
Cc1cccn2c(=O)c(C=O)c(N3CCN(C)CC3)nc12,2%,18%,17,-3%,9%,17%
Cc1ccc(NC(=S)N2CCCN(Cc3ccc(F)cc3)C2)c(C)c1,21µM*,-17%,-22,u,-9%,u

# Assay outcomes (PubChem)
